{"source": "PubChem BioAssay AID1347426", "about": "(Functional Genomics Laboratory (NCATS/FGL), 2020)", "note": "About 1,400 (4.5%) of roughly 31,000 sequences were called active.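 Rule for the calls: active = median seed-adjusted z-score above 1 or below -1; inactive = the rest.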 Only a selection was taken, and actives are over-represented in it overall.", "data": [{"assay": "Novel Modifiers of Survival Motor Neuron (SMN) Protein: Gene Identification via Genome-wide siRNA Screen;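 note: luminescence tracks full-length SMN protein made from the SMN2 reporter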", "conditions": "HEK293T SMN2-luciferase reporter, siRNA knockdown, 72 h; actives lie on both sides", "text": "Spinal muscular atrophy (SMA) is the most common neuromuscular autosomal recessive disorder and one of the leading genetic causes of infant death. SMA results from mutations inducing loss of function or deletion in the survival of motor neuron-1 gene (SMN1), leading to deficiency of the survival motor neuron (SMN) protein. Although a second nearly identical gene, SMN2, is retained in humans, its expression primarily produces an aberrantly spliced isoform that is largely unstable and quickly degraded. We performed a genome-wide RNAi screen using a cell-based reporter assay to identify genes and pathways that modulate SMN protein stability. The screen identified over 200 genes that led to the greatest increase or decrease in luciferase expression.\nUsing HEK293T cells stably expressing a luciferase reporter that combines the promoter and splicing based cassettes in tandem with the major portion of the native SMN2 cDNA with luciferase, we performed a genome-wide RNAi screen to identify modulators of SMN protein levels. Luciferase is expressed when full-length SMN protein is generated with luminescence signal proportional to SMN protein levels. Our luciferase-based reporter assay was used to screen Ambion Silencer Select Human Druggable Genome siRNA library (10418 genes, 3 unique siRNAs per gene) using lipid-based reverse transfection.\nBriefly, 1 pmol of each siRNA was spotted to a well of a 384-well plate (Corning, Corning, NY) and 20 microL of serum-free DMEM containing […] of Lipofectamine RNAiMax (Life Technologies, Carlsbad, CA) was then added to each well. Transfected cells were maintained at 37 degrees C in 5% CO2 for 72 hours, 20 microL of ONE-Glo Reagent (Promega) was added to wells for luciferase quantification. Raw luminescence reads were normalized to Ambion(R) Silencer(R) Negative Control #2 siRNA, then log10 transformed. A robust statistical measure of median absolute deviation (MAD) to standardize siRNA activities from each screen. Common Seed Analysis was used to help prioritize clean hits as opposed to those appearing to arise from seed based off-target effects. Candidate modulators were defined as the genes having a MAD score greater than 1.0 or less than -1.0.", "values": [{"sequence": "CAAGUCCCAUUGAUCCUGATT against HLF", "median seed-adjusted z-score": "0.0548 (inactive)"}, {"sequence": "CGGUGUGAAGAUGAUCUAATT against DNAJC24", "median seed-adjusted z-score": "-0.0166 (inactive)"}, {"sequence": "ACACUCUUGUGGUCAAGAATT against HNRNPC", "median seed-adjusted z-score": "-2.15 (active)"}, {"sequence": "CAGAACCUGUUGUAGAAAATT against GSPT2", "median seed-adjusted z-score": "0.846 (inactive)"}, {"sequence": "GGUUAGAAGAGGUGUCUAATT against NUMB", "median seed-adjusted z-score": "-0.599 (inactive)"}, {"sequence": "CACAAGCAAGUUCAAAUAATT against FCRL4", "median seed-adjusted z-score": "-0.39 (inactive)"}, {"sequence": "GGACGUGACCAUCAUGUACTT against IRF7", "median seed-adjusted z-score": "-0.304 (inactive)"}, {"sequence": "GCUGUAACCUCUUCAUCUATT against BRUNOL6", "median seed-adjusted z-score": "-0.542 (inactive)"}, {"sequence": "CGAUGUUGGUUAUGAGAGATT against ACTR3", "median seed-adjusted z-score": "-0.7 (inactive)"}, {"sequence": "GGCUACAAAUGUUCAUCGATT against LRP6", "median seed-adjusted z-score": "-0.116 (inactive)"}, {"sequence": "GGAAGAAACGGAGACUCAATT against DPF1", "median seed-adjusted z-score": "0.144 (inactive)"}, {"sequence": "CAAGGGUUUUCUUACAAUATT against GNA13", "median seed-adjusted z-score": "0 (inactive)"}, {"sequence": "GGGCCUACUUUACAUCACATT against TXNDC14", "median seed-adjusted z-score": "-2.39 (active)"}, {"sequence": "GACUCAUACCAAUCACGAATT against JMJD1A", "median seed-adjusted z-score": "0.466 (inactive)"}, {"sequence": "CAGCUUACAAUACAUCAAATT against ZNF7", "median seed-adjusted z-score": "0 (inactive)"}, {"sequence": "CAAUUUUGCAGGCAACUUUTT against SCYE1", "median seed-adjusted z-score": "0.437 (inactive)"}, {"sequence": "GCCUAGACCUCUUCGCUUUTT against PASK", "median seed-adjusted z-score": "0 (inactive)"}, {"sequence": "GAGUUGAAGUUAAAGUAAATT against MORF4", "median seed-adjusted z-score": "0.0121 (inactive)"}, {"sequence": "GGAAAAAUCUAAGAAGCAATT against ZC3H11A", "median seed-adjusted z-score": "-0.137 (inactive)"}, {"sequence": "GUAAUACGAGGAAAUAGUATT against SNRPG", "median seed-adjusted z-score": "-3.09 (active)"}, {"sequence": "GACUCCCUGCUUUCAAUAATT against SALL2", "median seed-adjusted z-score": "0.504 (inactive)"}, {"sequence": "GAGCUGACGUGUACUCAUATT against USP5", "median seed-adjusted z-score": "0.596 (inactive)"}, {"sequence": "GUGACUAUGAGCUCAAAUATT against RAVER1", "median seed-adjusted z-score": "-0.0873 (inactive)"}, {"sequence": "GCAGAAAGGUGUAACAUAATT against DDI2", "median seed-adjusted z-score": "1.27 (active)"}, {"sequence": "GCAGCGACCUUUCAGAACATT against SALL1", "median seed-adjusted z-score": "-0.526 (inactive)"}, {"sequence": "GGCAUUGCUUAAUGAUAUATT against SF3B1", "median seed-adjusted z-score": "-3.65 (active)"}, {"sequence": "CCAGAAAGCUUCAUCCACATT against MC1R", "median seed-adjusted z-score": "-0.64 (inactive)"}, {"sequence": "GAGCUUCAACUAACAGGAATT against NUPL2", "median seed-adjusted z-score": "0.134 (inactive)"}, {"sequence": "CGGGAACACGUUUCAGGGATT against GPR157", "median seed-adjusted z-score": "0.152 (inactive)"}, {"sequence": "GGCACUAUUCUGCUAAGAATT against RAPGEF5", "median seed-adjusted z-score": "0.529 (inactive)"}]}]}
